In the supplement of paper PMC12024529:

tested on: HEK293 WT BDD-FVIII-Gluc; assay: secreted FVIII-Gluc luciferase Z-score vs DMSO control; higher = more FVIII-Gluc secretion; details: 5 µM
Protocol: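 Natural plant-compound library (480 compounds, ST catalogue IDs) screened on HEK293 cells stably expressing WT BDD-FVIII-Gaussia luciferase fusion at 5 µM. Secreted Gluc activity in the medium is given as a Z-score relative to DMSO controls.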

| Structure (SMILES) | secreted FVIII-Gluc luciferase Z-score |
| --- | --- |
| C/C=C(\C)C(=O)OC1CC2(C)OC2C(OC(C)=O)C2(C)CCC(O)(C(C)C)C12 (stereo not given) | -0.754 |
| COc1cc2cc(Oc3ccc4ccc(=O)oc4c3)c(=O)oc2cc1O | 0.379 |
| O=c1c2ccccc2oc2cc(O)c(C3COCC(CO)C(O)C(O)C3O)c(O)c12 (stereo not given) | 0.341 |
| O=c1cc(-c2ccccc2O)oc2ccc3ccccc3c12 | 0.197 |
| COc1ccccc1-c1oc2ccccc2c(=O)c1O | -0.65 |
| CCC(C)(C)C(=O)O[C@H]1C[C@@H](C)C=C2C=C[C@H](C)[C@H](CC[C@@H]3C[C@@H](O)CC(=O)O3)[C@H]21 | -0.297 |
| O=C(O)C(=O)Cc1ccccc1 | 0.46 |
| COc1c2ccoc2nc2c(OC)c(OCC(O)C(C)(C)O)ccc12 (stereo not given) | 0.695 |
| C[C@H](CCC(=O)O)[C@H]1CC[C@H]2[C@@H]3CC[C@@H]4C[C@H](O)CC[C@]4(C)[C@H]3CC[C@]12C | 1.27 |
| C[C@H]1O[C@@H](O[C@H]2[C@@H](O)C[C@H](O[C@H]3[C@@H](O)C[C@H](O[C@H]4CC[C@@]5(C)[C@H](CC[C@@H]6[C@@H]5CC[C@]5(C)[C@@H](C7=CC(=O)OC7)CC[C@]65O)C4)O[C@@H]3C)O[C@@H]2C)C[C@H](O)[C@@H]1O | -4.57 |
| CC1OC(OCC2OC(Oc3c(-c4ccc(O)c(O)c4)oc4cc(O)cc(O)c4c3=O)C(O)C(O)C2O)C(O)C(O)C1O (stereo not given) | -0.909 |
| OCC1(O)OC[C@H](O)[C@@H](O)[C@@H]1O (stereo not given in full) | 0.437 |
| O=C1OC(C(O)CO)C(O)=C1O (stereo not given) | 0.497 |
| CC1=C(C2=C(C)C(C(C)C)C3=C(C(=O)C(O)C3O)C2O)C(O)C2=C(C(O)C(O)C2=O)C1C(C)C (stereo not given) | -0.542 |
| COC(=O)[C@H]1[C@H]2C[C@H]3c4[nH]c5ccccc5c4CCN3C[C@H]2CC[C@@H]1O | -0.252 |
| NC(=O)C1CCCN1C(=O)C(Cc1cnc[nH]1)NC(=O)C1CCC(=O)N1 (stereo not given) | 0.443 |
| COc1ccc(CCN(C)CCCC(C#N)(c2ccc(OC)c(OC)c2)C(C)C)cc1OC (stereo not given) | 0.188 |
| OCc1ccccc1O[C@@H]1O[C@H](CO)[C@@H](O)[C@H](O)[C@H]1O | 0.752 |
| C=C1CC/C=C(\C)CC[C@@H]2[C@@H]1CC2(C)C | 0.299 |
| Oc1cc2c(cc1O)[C@H]1c3ccc(O)c(O)c3OC[C@@]1(O)C2 | 0.368 |

| Structure (SMILES) | secreted FVIII-Gluc luciferase Z-score |
| --- | --- |
| CO[C@@H]1[C@@H](OC2OC(C)C(OC3CC(C)(O)C(O)C(C)O3)C(N(C)C)C2O)[C@@H](CC=O)C[C@@H](C)[C@@H](OC2CCC(N(C)C)C(C)O2)/C=C/C=C/C[C@@H](C)OC(=O)C[C@H]1O (stereo not given in full) | 0.36 |
| COc1ccccc1-c1cc(=O)c2cc(O)ccc2o1 | 0.281 |
| CC1(C)CC[C@]2(C(=O)O)CC[C@]3(C)C(=CC[C@@H]4[C@@]5(C)CC[C@H](O)C(C)(C)[C@@H]5CC[C@]43C)[C@@H]2C1 | 0.157 |
| Nc1nc2c(ncn2[C@@H]2O[C@H](CO)[C@@H](O)[C@H]2O)c(=O)[nH]1 | 1.04 |
| Nc1ncnc2c1ncn2C1OC(COP(=O)(O)OP(=O)(O)OP(=O)(O)O)C(O)C1O (stereo not given) | 0.477 |
| N[C@@H](Cc1c[nH]cn1)C(=O)O | 0.64 |
| O=c1cc(-c2ccccc2O)oc2cc(O)cc(O)c12 | 0.64 |
| CC1=CC(=O)C2=C(C)CCC3C(C)C(=O)OC3C12 (stereo not given) | 0.0708 |
| COC(=O)C[C@](O)(CCCC(C)(C)O)C(=O)O[C@@H]1C(OC)=C[C@]23CCCN2CCc2cc4c(cc2[C@H]13)OCO4 | -4.72 |
| O=c1cc(-c2ccc(O)c(O)c2)oc2cccc(O)c12 | -0.512 |
| O=c1cc(-c2cccc(O)c2)oc2c(O)c(O)ccc12 | -0.194 |
| CC[C@H](CC[C@@H](C)[C@H]1CC[C@H]2[C@@H]3CC=C4C[C@@H](O)CC[C@]4(C)[C@H]3CC[C@]12C)C(C)C | -0.318 |
| O=c1cc(-c2ccc(O)cc2O)oc2ccccc12 | 0.498 |
| CC(=O)OCC1OC(Oc2cc(OC(C)=O)c3c(=O)cc(-c4ccc(OC(C)=O)c(OC(C)=O)c4)oc3c2)C(OC(C)=O)C(OC(C)=O)C1OC(C)=O (stereo not given) | -0.756 |
| COc1ccc2c3c1O[C@H]1C[C@@H](O)C=C[C@@]31CCN(C)C2 | 0.615 |
| Nc1nc2ncc(CNc3ccc(C(=O)NC(CCC(=O)O)C(=O)O)cc3)nc2c(=O)[nH]1 (stereo not given) | -0.865 |
| COc1cc2oc(-c3ccccc3)cc(=O)c2cc1OC | 0.82 |
| CCCCC/C=C\C/C=C\C/C=C\C/C=C\CCCC(=O)O | 0.604 |
| CN1CCc2cc3c(cc2C(=O)Cc2ccc4c(c2C1)OCO4)OCO3 | -0.0429 |
| O=C1C[C@@H]2[C@@H](CO)[C@H](O)C[C@@H]2O1 | 0.258 |
